Source: PubChem BioAssay (EPA / NIEHS)
Records with an inconclusive call do not appear. The source made the active and inactive calls. How the source made its calls: active means hit-call score of the fitted dose curve at least 0.9, where 1 is the maximum; inconclusive means response in the unintended direction; inactive means score below 0.9.

What follows are compounds tested against human Retinoid X Receptor beta (RXRb), RXRB (gene 6257) (UniProt P28702) (assay: ATG_RXRb_TRANS: Attagene TRANS-FACTORIAL HepG2 Assay for human Retinoid X Receptor beta (RXRb) (AID 2283013)).
Outline: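 HepG2 cells transiently transfected with multiplexed reporter units driven by GAL4-UAS and exogenous chimeric NR-Gal4 proteins; treated 24 h. Reporter mRNA measured by RT-PCR, 6-FAM labelling and capillary electrophoresis; gain-of-signal fitted versus DMSO baseline.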

Chain of human Retinoid X Receptor beta (RXRb), RXRB (gene 6257) (P28702 whole entry, looked up, the tested form may be a part): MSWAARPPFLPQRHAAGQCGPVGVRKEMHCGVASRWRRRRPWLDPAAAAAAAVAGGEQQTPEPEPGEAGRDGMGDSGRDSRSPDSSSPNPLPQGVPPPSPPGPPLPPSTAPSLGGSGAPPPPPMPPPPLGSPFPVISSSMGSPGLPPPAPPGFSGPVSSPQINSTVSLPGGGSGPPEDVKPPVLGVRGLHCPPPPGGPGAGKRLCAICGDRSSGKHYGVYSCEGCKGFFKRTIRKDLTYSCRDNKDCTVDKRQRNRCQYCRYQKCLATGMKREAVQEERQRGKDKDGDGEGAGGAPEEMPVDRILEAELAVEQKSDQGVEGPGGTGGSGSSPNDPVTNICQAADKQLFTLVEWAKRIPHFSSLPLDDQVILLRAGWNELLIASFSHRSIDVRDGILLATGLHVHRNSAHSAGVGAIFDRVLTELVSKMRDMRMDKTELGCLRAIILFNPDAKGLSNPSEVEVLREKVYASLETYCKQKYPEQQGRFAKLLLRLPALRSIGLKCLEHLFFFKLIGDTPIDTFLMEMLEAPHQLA

Compound | outcome | AC50
O=C(O)COc1ccc(Cl)cc1 | inactive | 
Nc1ccc(Br)cc1 | inactive | 
CC(C)(C)c1ccc(CCOc2ncnc3ccccc23)cc1 | inactive | 
Cc1cc(SCc2sc(-c3ccc(C(F)(F)F)c(F)c3)nc2C)ccc1OCC(=O)O | inactive | 
Brc1ccc(Oc2c(Br)cc(Br)cc2Br)c(Br)c1 | inactive | 
CCCCN(CCCCO)N=O | inactive | 
O=[N+]([O-])c1cc([As](=O)(O)O)ccc1O | inactive | 
CNC(=O)O/N=C/C(C)(C)S(C)(=O)=O | inactive | 
CC(=Cc1ccccc1)[N+](=O)[O-] |  | 17.3 µM (active)
CCCCCCCCCCCCBr | inactive | 
[F][Sn]([c]1ccccc1)([c]1ccccc1)[c]1ccccc1 |  | 0.00128 µM (active)
C=CCc1ccccc1O | inactive | 
CCCCCCCCCCCCOS(=O)(=O)O |  | 33.4 µM (active)
CN(N=O)C(N)=O | inactive | 
CN(N=O)c1ccc([N+](=O)[O-])cc1 | inactive | 
ClCCN1CCOCC1 | inactive | 
CCOC(=O)OC1=C(c2cc(C)ccc2C)C(=O)NC12CCC(OC)CC2 (centres undefined) | inactive | 
CCOc1cc(C=O)ccc1O | inactive | 
CC(C)(C#N)N=NC(C)(C)C#N | inactive | 
N#CS | inactive | 
Nc1ccc(-c2ccccc2)cc1 | inactive | 
CC1(C)COP(Oc2ccccc2)OC1 | inactive | 

What follows are compounds tested against human Thyroid Receptor alpha (THRa1), THRA (gene 7067) (UniProt P10827) (assay: ATG_THRa1_TRANS: Attagene TRANS-FACTORIAL HepG2 Assay for human Thyroid Receptor alpha (THRa1) (AID 2283014)).
Outline: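 First, HepG2 cells receive multiple GAL4-UAS reporter units and the chimeric receptor. They are then dosed for 24 h, after which RNA is reverse-transcribed, amplified, labelled, HpaI-cut and sized by capillary electrophoresis; gain relative to DMSO is scored.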

Chain of human Thyroid Receptor alpha (THRa1), THRA (gene 7067) (P10827 whole entry, looked up, the tested form may be a part): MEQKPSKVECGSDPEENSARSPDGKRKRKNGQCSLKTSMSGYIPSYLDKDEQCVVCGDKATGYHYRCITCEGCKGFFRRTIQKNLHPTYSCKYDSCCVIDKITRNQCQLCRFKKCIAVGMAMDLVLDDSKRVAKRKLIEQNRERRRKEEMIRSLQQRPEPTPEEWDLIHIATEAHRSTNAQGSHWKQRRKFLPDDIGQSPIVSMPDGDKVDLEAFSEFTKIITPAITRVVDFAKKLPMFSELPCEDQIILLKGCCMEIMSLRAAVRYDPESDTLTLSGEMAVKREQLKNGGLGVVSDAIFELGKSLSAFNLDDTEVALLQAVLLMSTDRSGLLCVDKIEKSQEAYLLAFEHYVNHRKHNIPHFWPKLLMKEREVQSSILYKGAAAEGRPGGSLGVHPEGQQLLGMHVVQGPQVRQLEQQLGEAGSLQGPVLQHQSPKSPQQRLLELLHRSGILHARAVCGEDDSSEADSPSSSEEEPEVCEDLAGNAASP

Compound | outcome
CC(C)[C@H](C(=O)OC(C#N)c1cccc(Oc2ccccc2)c1)c1ccc(OC(F)F)cc1 (some centres undefined) | inactive
O=C(O)COc1ccc(Cl)cc1 | inactive
Nc1ccc(Br)cc1 | inactive
Cc1cc(SCc2sc(-c3ccc(C(F)(F)F)c(F)c3)nc2C)ccc1OCC(=O)O | inactive
C#C[C@]1(O)CC[C@H]2[C@@H]3CCC4=CC(=O)CC[C@]4(C)[C@H]3CC[C@@]21C | inactive
CCCCN(CCCCO)N=O | inactive
C=CC(=O)NC(C)(C)CC(C)=O | inactive
O=[N+]([O-])c1cc([As](=O)(O)O)ccc1O | inactive
CNC(=O)O/N=C/C(C)(C)S(C)(=O)=O | inactive
Nc1cccnc1 | inactive
C[N+](C)(C)Cc1ccccc1 | inactive
CC(C)(c1ccccc1)c1cc(-n2nc3ccccc3n2)c(O)c(C(C)(C)c2ccccc2)c1 | inactive
CC(O)(CS(=O)(=O)c1ccc(F)cc1)C(=O)Nc1ccc(C#N)c(C(F)(F)F)c1 (centres undefined) | inactive
CN(C)[C@@H]1C(=O)C(C(N)=O)=C(O)[C@@]2(O)C(=O)C3=C(O)c4c(O)ccc(Cl)c4[C@@](C)(O)[C@H]3C[C@@H]12 | inactive
CN(N=O)C(N)=O | inactive
CN(N=O)c1ccc([N+](=O)[O-])cc1 | inactive
NNCCO | inactive
CCC[CH2][Sn]([Cl])([Cl])[CH2]CCC | inactive
CCOc1cc(C=O)ccc1O | inactive
Nc1ccc(-c2ccccc2)cc1 | inactive

The compounds below were run against human Vitamin D Receptor (VDR), VDR (gene 7421) (UniProt P11473) (assay: ATG_VDR_TRANS: Attagene TRANS-FACTORIAL HepG2 Assay for human Vitamin D Receptor (VDR) (AID 2283022)).
Outline: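 Fluorescence of labelled reporter cDNA fragments, resolved by capillary electrophoresis, gives mRNA induction after 24 h treatment of HepG2 cells carrying transfected Gal4-fusion reporter units. Activity is fitted in the positive direction with DMSO as baseline.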

Chain of human Vitamin D Receptor (VDR), VDR (gene 7421) (P11473 whole entry, looked up, the tested form may be a part): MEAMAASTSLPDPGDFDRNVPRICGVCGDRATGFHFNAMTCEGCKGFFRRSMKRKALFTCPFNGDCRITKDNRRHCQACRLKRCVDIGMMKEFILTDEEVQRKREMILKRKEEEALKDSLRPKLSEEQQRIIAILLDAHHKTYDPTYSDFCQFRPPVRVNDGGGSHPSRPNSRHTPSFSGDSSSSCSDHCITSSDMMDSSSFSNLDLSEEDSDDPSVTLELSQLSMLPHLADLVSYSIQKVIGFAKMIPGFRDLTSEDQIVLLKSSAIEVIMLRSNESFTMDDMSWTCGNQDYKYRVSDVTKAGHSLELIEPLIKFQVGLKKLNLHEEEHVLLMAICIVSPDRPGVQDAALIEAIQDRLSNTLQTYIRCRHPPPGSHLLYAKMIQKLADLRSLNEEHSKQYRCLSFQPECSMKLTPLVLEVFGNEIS

Compound | outcome
O=C(O)COc1ccc(Cl)cc1 | inactive
CCCCS(=O)(=O)Cl | inactive
Cc1cc(SCc2sc(-c3ccc(C(F)(F)F)c(F)c3)nc2C)ccc1OCC(=O)O | inactive
O=[N+]([O-])c1cc([As](=O)(O)O)ccc1O | inactive
C[N+](C)(C)Cc1ccccc1 | inactive
O=c1[nH]c2ccccc2n1C1CCN(CCCC(c2ccc(F)cc2)c2ccc(F)cc2)CC1 | inactive
OC(c1ccc(Cl)cc1)(c1ccc(Cl)cc1)c1cccnc1 | inactive
CN(C)[C@@H]1C(=O)C(C(N)=O)=C(O)[C@@]2(O)C(=O)C3=C(O)c4c(O)ccc(Cl)c4[C@@](C)(O)[C@H]3C[C@@H]12 | inactive
CN(N=O)C(N)=O | inactive
CN(N=O)c1ccc([N+](=O)[O-])cc1 | inactive
NNCCO | inactive
CS(=O)(=O)c1ccc(C(=O)C2C(=O)CCCC2=O)c(Cl)c1COCC(F)(F)F | inactive
